Laboratory results published in PubChem BioAssay AID1159580 (chemical genetic matrix, 2015).
Screen size: about 5,500 compounds; about 2,000 (36%) were called active. About 18% were inconclusive and are not listed. Cut-off read from the data, not from the text of the source: active = normalized growth mostly below about 0.91 (no sharp cut-off); inconclusive = no clear call, values can overlap the other calls; inactive = mostly above about 0.92. This is one part of the list.

Assay: chemical genetic growth profiling, strain panel (AID 1159580);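 note: tested at 20 µM; growth read once vehicle control cultures reached saturation at 30 °C; 1 = growth at the plate median or of vehicle wells; lower values mean less growth of the strain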
Conditions: S. cerevisiae deletion strains, growth OD
[1] = locus YAL013W, strain DEP1, active compounds read low
[2] = locus YAL040C, strain CLN3, active compounds read low
[3] = locus YCL061C, strain MRC1 (second series), active compounds read low
[4] = locus YDR363W, strain ESC2, active compounds read low
[5] = locus YER002W, strain NOP16, active compounds read low
[6] = locus YMR263W, strain SAP30, active compounds read low
[7] = locus YMR307W, strain GAS1, active compounds read low
[8] = locus YNL153C, strain GIM3, active compounds read low
[9] = locus YNL175C, strain NOP13, active compounds read low
[10] = locus YNL197C, strain WHI3, active compounds read low
[11] = locus YNL224C, strain SQS1, active compounds read low
[12] = locus YNL322C, strain KRE1, active compounds read low
[13] = locus YOR083W, strain WHI5 (second series), active compounds read low
[14] = locus YPL055C, strain LGE1, active compounds read low
[15] = locus YDR150W, strain NUM1, active compounds read low

Measured: normalized growth

NCC1(CC(=O)O)CCCCC1
inactive: [1] 1 | [2] 0.991 | [3] 1.01 | [4] 0.995 | [5] 1.01 | [6] 0.999 | [7] 0.99 | [8] 1.02 | [9] 1.01 | [10] 1.01 | [11] 1.02 | [12] 0.998 | [13] 0.977 | [14] 0.999

C[N+]1(C)C2CCC1CC(OC(=O)c1c[nH]c3ccccc13)C2 (centres undefined)
inactive: [1] 1.02 | [2] 1.06 | [3] 0.996 | [4] 1 | [5] 0.974 | [6] 0.997 | [7] 1.01 | [9] 0.973 | [10] 1.01 | [11] 1.02 | [12] 1 | [13] 0.978 | [14] 1 | locus YPL241C, strain CIN2, active compounds read low 1

CCSC(=N)N
inactive: locus YAL021C, strain ccr4, active compounds read low 1.03 | locus YAL026C, strain drs2, active compounds read low 1.01 | locus YAL030W, strain snc1, active compounds read low 1.01 | locus YBL061C, strain skt5, active compounds read low 1.02 | locus YBR009C, strain hhf1, active compounds read low 1.01 | locus YBR023C, strain chs3, active compounds read low 1.02 | locus YBR171W, strain sec66, active compounds read low 1.02 | locus YBR231C, strain swc5, active compounds read low 1.01 | locus YBR279W, strain paf1, active compounds read low 1.01 | locus YCL011C, strain gbp2, active compounds read low 1.02 | locus YCL016C, strain dcc1, active compounds read low 1.01 | [3] 1 | locus YCL061C, strain MRC1, active compounds read low 1.01 | locus YCL069W, strain vba3, active compounds read low 1.01 | locus YCR088W, strain abp1, active compounds read low 1.02 | locus YDL005C, strain med2, active compounds read low 1.03 | locus YDL040C, strain nat1, active compounds read low 1.02 | locus YDR001C, strain nth1, active compounds read low 1.01 | locus YDR069C, strain doa4, active compounds read low 1.01 | locus YDR137W, strain rgp1, active compounds read low 1.01 | [15] 1.01 | locus YDR159W, strain sac3, active compounds read low 1.05 | locus YDR195W, strain ref2 1.01 | locus YDR297W, strain sur2, active compounds read low 1.02 | locus YDR334W, strain swr1, active compounds read low 1.01 | locus YDR335W, strain msn5, active compounds read low 1.02 | [4] 1.01 | locus YDR392W, strain spt3, active compounds read low 0.975 | locus YEL003W, strain gim4, active compounds read low 1.01 | locus YEL037C, strain rad23, active compounds read low 1.01 | locus YEL061C, strain CIN8 (second series), active compounds read low 1.01 | [5] 0.999 | locus YER015W, strain faa2, active compounds read low 1.01 | locus YER016W, strain bim1, active compounds read low 1.02 | locus YER111C, strain swi4, active compounds read low 1.02 | locus YER155C, strain BEM2 (second series), active compounds read low 1.05 | locus YFR010W, strain ubp6, active compounds read low 1.01 | locus YGL167C, strain pmr1, active compounds read low 1.03 | locus YGL173C, strain kem1, active compounds read low 1.01 | locus YGL227W, strain vid30, active compounds read low 1.02 | locus YGL240W, strain doc1, active compounds read low 1.02 | locus YGL253W, strain hxk2, active compounds read low 1.02 | locus YGR078C, strain PAC10, active compounds read low 1.02 | locus YGR229C, strain SMI1, active compounds read low 1.04 | locus YHR013C, strain ard1, active compounds read low 1 | locus YHR027C, strain rpn1, active compounds read low 1.02 | locus YHR142W, strain chs7, active compounds read low 1.03 | locus YJL092W, strain hpr5, active compounds read low 1.01 | locus YJL095W, strain BCK1 (second series), active compounds read low 1.01 | locus YJL115W, strain asf1, active compounds read low 1.02 | locus YJL129C, strain trk1, active compounds read low 1.04 | locus YJL154C, strain vps35, active compounds read low 1.01 | locus YJL164C, strain tpk1, active compounds read low 1.01 | locus YJL166W, strain qcr8, active compounds read low 1.02 | locus YJL187C, strain SWE1, active compounds read low 1.01 | locus YKL160W, strain elf1, active compounds read low 1.02 | locus YKR026C, strain gcn3, active compounds read low 1.01 | locus YKR091W, strain srl3, active compounds read low 1.01 | locus YLL001W, strain dnm1, active compounds read low 1.02 | locus YLL026W, active compounds read low 1.01 | locus YLL041C, strain sdh2, active compounds read low 1.02 | locus YLR027C, strain aat2, active compounds read low 1.01 | locus YLR221C, strain rsa3, active compounds read low 1.01 | locus YLR258W, strain gsy2, active compounds read low 1.01 | locus YLR262C, strain YPT6 (second series), active compounds read low 1.02 | locus YLR320W, strain mms22, active compounds read low 1.03 | locus YLR342W, strain FKS1, active compounds read low 1.02 | locus YLR357W, strain rsc2, active compounds read low 1.01 | locus YLR370C, strain arc18, active compounds read low 1.02 | locus YLR384C, strain iki3, active compounds read low 1.02 | locus YML120C, strain ndi1, active compounds read low 1.01 | locus YMR058W, strain fet3, active compounds read low 1.02 | locus YMR125W, strain sto1, active compounds read low 1.01 | locus YMR129W, active compounds read low 1.02 | locus YMR205C, strain PFK2, active compounds read low 0.998 | locus YMR231W, strain pep5, active compounds read low 1.01 | [6] 1.01 | [7] 1.03 | locus YNL071W, strain lat1, active compounds read low 1.02 | [8] 1.03 | [9] 0.988 | [10] 0.992 | locus YNL209W, strain ssb2, active compounds read low 1.01 | [11] 1.01 | locus YNL248C, strain rpa49, active compounds read low 1.02 | locus YNL322C, strain KRE1 (second series), active compounds read low 1.02 | [12] 1.01 | locus YNR049C, strain mso1, active compounds read low 1.01 | locus YOR001W, strain rrp6, active compounds read low 1.02 | locus YOR070C, strain gyp1, active compounds read low 1.01 | locus YOR080W, strain dia2, active compounds read low 1.03 | [13] 0.995 | locus YOR083W, strain WHI5, active compounds read low 1.03 | locus YOR106W, strain vam3, active compounds read low 1.04 | locus YOR265W, strain rbl2, active compounds read low 1.01 | locus YOR270C, strain vph1, active compounds read low 1.07 | locus YOR290C, strain snf2, active compounds read low 0.96 | locus YPL051W, strain arl3, active compounds read low 1.02 | locus YPL078C, strain atp4, active compounds read low 1.02 | locus YPL106C, strain sse1, active compounds read low 1.04 | locus YPL240C, strain hsp82, active compounds read low 1.02
active: [2] 1.12 [resistant] | [14] 1.17 [resistant]

CN(C)CCCCSC(=N)N
inactive: [1] 1.04 | [2] 0.998 | [3] 1.02 | [15] 1.01 | [4] 1.02 | [5] 0.985 | locus YJR075W, strain HOC1, active compounds read low 1.04 | [7] 1.01 | locus YNL128W, strain TEP1, active compounds read low 0.999 | [9] 0.995 | [10] 0.992 | [11] 1 | [13] 1.01
